Structures can show the parent of a compound that is named as a salt. ± gives the standard deviation or the standard deviation of the averaged measurements.
Key:
Conditions in all cases: 25 µM; exposure: 24-48 hpf
[1] = tested on: Danio rerio Tg(wt1b:EGFP) embryo, pronephros; test: glomerular separation, fold change vs DMSO control; higher = glomeruli further apart (abnormal)
Method in brief: (§1)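 Using a Fiji macro, distances and angles were calculated from 16 reference points set by hand on maximum projections of pronephroi imaged dorsally (470 nm, 10 z-slices) in agarose-filled 96-well plates. The dechorionated Tg(wt1b:EGFP) zebrafish embryos had received 25 μM compound in 0.5% DMSO in HEPES-buffered E3 with 0.003% PTU from 24 to 48 hpf at 28.5°C. Values more than 2 SD from a feature's mean were excluded. Each feature appears as a fold change over the mean of DMSO-treated embryos from the same day.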

[2] = tested on: Danio rerio Tg(wt1b:EGFP) embryo, pronephros; test: glomerular width (mean of left and right), fold change vs DMSO control; higher = wider glomerulus
Method in brief: as §1

[3] = tested on: Danio rerio Tg(wt1b:EGFP) embryo, pronephros; test: fraction of imaged embryos annotated as normal kidney; higher = less nephrotoxic; extreme values may be limits of the assay
Method in brief: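 Embryos of the Tg(wt1b:EGFP) zebrafish line were dechorionated and held in 12-well plates with 25 μM compound in 0.5% DMSO and 5 mM HEPES-buffered E3 containing 0.003% PTU, from 24 to 48 hpf at 28.5°C. Larvae were then anaesthetised with tricaine, set dorsal side up in agarose-filled 96-well plates, and their pronephroi imaged by widefield fluorescence at 470 nm over 10 z-slices. Each value is the fraction of embryos per treatment placed in the normal-kidney category after manual annotation of maximum projections.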

[4] = tested on: Danio rerio Tg(wt1b:EGFP) embryo, pronephros; test: pronephric angle neck segment to proximal convoluted tubule (mean of left and right), fold change vs DMSO control; higher = larger pronephric angle
Method in brief: as §1

SMILES | glomerular separation [1] | glomerular width [2] | fraction of imaged embryos annotated as normal kidney [3] | pronephric angle neck segment [4]
C/C(=C\C(=O)OCCCCCCCCC(=O)O)C[C@@H]1OC[C@H](C[C@@H]2O[C@H]2[C@@H](C)[C@H](C)O)[C@@H](O)[C@H]1O [Mupirocin] | 0.88 ± 0.41 | 1.01 ± 0.013 | 0.75 | 0.985 ± 0.046
c1ccc2[nH]c(-c3cscn3)nc2c1 [Tiabendazole] | 1.4 ± 0.65 | 1.01 ± 0.12 | 0.667 | 1.04 ± 0.02
CC(=O)N(O)CCCCCNC(=O)CCC(=O)N(O)CCCCCNC(=O)CCC(=O)N(O)CCCCCN [Deferoxamine mesylate] | 0.888 ± 0.3 | 1.02 ± 0.042 | 0.917 | 1.01 ± 0.018
C=C1C(=O)O[C@H]2[C@H]1CC/C(C)=C/CC[C@@]1(C)O[C@@H]21 [Parthenolide] | 2.81 ± 1.2 | 0.8373 ± 0.0079 | 0.364 | 1.4 ± 0.038
CO[C@@]1(NC(=O)C2SC(=C(C(N)=O)C(=O)O)S2)C(=O)N2C(C(=O)O)=C(CSc3nnnn3C)CS[C@@H]21 (stereo partly specified) [Cefotetan] | 1.24 ± 0.33 | 0.972 ± 0.012 | 0.909 | 0.985 ± 0.06
CC(=O)NS(=O)(=O)c1ccc(N)cc1 [Sulfacetamide sodic hydrate] | 0.937 ± 0.25 | 1.05 ± 0.057 | 1 | 0.9887 ± 0.0093
CC(C)n1c(/C=C/C(O)CC(O)CC(=O)O)c(-c2ccc(F)cc2)c2ccccc21 (stereo unspecified) [Fluvastatin sodium salt] | 4.31 ± 1.6 | 0.609 ± 0.057 | 0 | 1.56 ± 0.093
CO/N=C(\C(=O)N[C@@H]1C(=O)N2C(C(=O)O)=C(C[N+]3(C)CCCC3)CS[C@H]12)c1csc(N)n1 [Cefepime hydrochloride] | 0.845 ± 0.26 | 1.01 ± 0.018 | 0.917 | 0.9786 ± 0.003
CN(C)CCOc1ccc(/C(=C(/CCCl)c2ccccc2)c2ccccc2)cc1 [Toremifene] | 0.881 ± 0.39 | 0.904 ± 0.08 | 0.917 | 1.04 ± 0.018
Cc1[nH]c(=O)c(C#N)cc1-c1ccncc1 [Milrinone] | 1.13 ± 0.36 | 1.01 ± 0.047 | 0.917 | 0.9759 ± 0.0011
Clc1ccc(CO/N=C(\Cn2ccnc2)c2ccc(Cl)cc2Cl)c(Cl)c1 [Oxiconazole Nitrate] | 3.51 ± 1.1 | 0.623 ± 0.014 | 0 | 1.26 ± 0.03
Cc1c(F)c(N2CCNC(C)C2)cc2c1c(=O)c(C(=O)O)cn2C1CC1 (stereo unspecified) [Grepafloxacin] | 0.897 ± 0.35 | 1.033 ± 0.0021 | 0.75 | 0.985 ± 0.013
Clc1ccc(CSC(Cn2ccnc2)c2ccc(Cl)cc2Cl)cc1 (stereo unspecified) [Sulconazole nitrate] | 2.88 ± 1.5 | 0.798 ± 0.035 | 0.25 | 1.38 ± 0.15
CCN1CCCC1CNC(=O)c1cc(S(=O)(=O)CC)c(N)cc1OC (stereo unspecified) [Amisulpride] | 0.971 ± 0.31 | 1.04 ± 0.042 | 0.9 | 0.9586 ± 0.0016
CCn1cc(C(=O)O)c(=O)c2cnc(N3CCCC3)nc21 [Piromidic acid] | 0.725 ± 0.31 | 0.909 ± 0.021 | 0.9 | 1 ± 0.008
CC(=O)c1ccc(S(=O)(=O)NC(=O)NC2CCCCC2)cc1 [Acetohexamide] | 0.839 ± 0.25 | 1.05 ± 0.023 | 0.833 | 0.9767 ± 0.0092
CCn1cc(C(=O)O)c(=O)c2cc(F)c(N3CCN(C)CC3)cc21 [Pefloxacine] | 0.997 ± 0.31 | 1.01 ± 0.021 | 1 | 1.01 ± 0.018
Cc1cccc(Nc2ccncc2S(=O)(=O)NC(=O)NC(C)C)c1 [Torsemide] | 1.12 ± 0.3 | 0.95 ± 0.015 | 1 | 0.905 ± 0.03
CCN(CC)CCNC(=O)COc1ccc(OC)cc1 [Mefexamide hydrochloride] | 1.52 ± 0.84 | 0.916 ± 0.021 | 0.833 | 1.07 ± 0.086
C[n+]1ccccc1/C=N/O [Pralidoxime chloride] | 0.691 ± 0.38 | 0.9582 ± 0.0035 | 0.833 | 1.039 ± 0.01
Cc1cc(NC(=O)C2=C(O)c3ccccc3S(=O)(=O)N2C)no1 [Isoxicam] | 1.19 ± 0.55 | 1.04 ± 0.034 | 0.917 | 1.02 ± 0.036
COc1ccc2[nH]c([S+]([O-])Cc3ncc(C)c(OC)c3C)nc2n1 (stereo unspecified) [Tenatoprazole] | 1.61 ± 0.86 | 0.93 ± 0.064 | 0.917 | 1.17 ± 0.069
CC1CC(OC(=O)C(O)c2ccccc2)CC(C)(C)N1C (stereo unspecified) [Eucatropine hydrochloride] | 0.748 ± 0.31 | 0.975 ± 0.042 | 0.917 | 0.9583 ± 0.0057
Nc1ncn(C2OC(CO)C(O)C2O)c(=O)n1 (stereo unspecified) [Azacytidine-5] | 0.981 ± 0.4 | 0.979 ± 0.017 | 1 | 1.02 ± 0.031
COc1ccccc1O [Guaiacol] | 1.03 ± 0.3 | 1.007 ± 0.0036 | 0.917 | 1.02 ± 0.035
CC(C)[C@H]1CC[C@H](C(=O)N[C@H](Cc2ccccc2)C(=O)O)CC1 [Nateglinide] | 0.985 ± 0.37 | 1.04 ± 0.024 | 1 | 1.08 ± 0.024
CN(Cc1cc(Br)cc(Br)c1N)C1CCCCC1 [Bromhexine hydrochloride] | 0.612 ± 0.2 | 0.984 ± 0.067 | 1 | 1 ± 0.026
CC(C)(C(=O)c1cccnc1)c1cccnc1 [Metyrapone] | 0.85 ± 0.27 | 0.961 ± 0.039 | 0.9 | 1.03 ± 0.076
CC[C@]12CCCN3CCc4c(n(c5ccccc45)C(=O)C1)[C@@H]32 [Eburnamonine (-)] | 1.19 ± 0.41 | 0.922 ± 0.059 | 1 | 1.03 ± 0.017
